Measured values: PubChem BioAssay (Tox21)
Records with an inconclusive call do not appear. Where a call stands in place of a potency, no number is given. Active and inactive are the calls of the source. Calls follow the shape of the dose curve; as a rule, active = well fitted cell-killing curve with a large enough effect in the repeat runs; inconclusive = weak or mixed curves, or effect the other way; inactive = flat fitted curve, though single readings scatter.

Experiment: qHTS assay to identify small molecule antagonists of the estrogen receptor alpha (ER-alpha) signaling pathway using the BG1 cell line in the presence of 0.1 nM 17-beta-estradiol - cell viability counter screen (AID 1259241); also: nearly all actives have a fitted effect of over 40% in size
Conditions: VM7Luc4E2 (BG1) viability, CellTiter-Fluor protease, 22 h, 0.1 nM estradiol agonist added; series mostly up to 92.4 µM
Source text: National Center for Advancing Translational Sciences [NCATS]
NIH Chemical Genomics Center [NCGC]
U.S. Environmental Protection Agency [EPA]
National Institutes of Environmental Health Sciences [NIEHS]
National Toxicology Program [NTP]
U.S. Food and Drug Administration [FDA]
Estrogen receptor (ER), a member of the nuclear hormone receptor plays an important role in development, metabolic homeostasis and reproduction. Two subtypes of ER, ER-alpha and ER-beta, have similar expression patterns with some uniqueness in both types. Endocrine disrupting chemicals (EDCs) and their interactions with steroid hormone receptors like ER causes disruption of normal endocrine function. Therefore, it is important to understand the effect of environmental chemicals in ER signaling pathway. For identifying ER antagonists, VM7Luc4E2 cell line was used to screen against Tox21 compound libraries.
VM7Luc4E2 cell line (provided by Denison MS, University of California) endogenously express full-length ER-alpha and is stably transfected with a plasmid containing four estrogen responsive elements (ERE) upstream of a luciferase reporter gene. The current screening for identification of ER-alpha inhibitors against Tox21 compound libraries used lower concentration (0.1 nM) of 17beta-Estradiol as a stimulator. The cytotoxicity of the Tox21 compound libraries against VM7Luc4E2 cell line was tested by measuring live-cell protease activity using CellTiter-Fluor assay in the same wells.
Tox21 Assay Protocol Summary:
VM7Luc4E2 cells were cultured in phenol red free assay medium containing 10% charcoal stripped FBS for 5 days prior to the assay. The cells were dispensed at 4,000 cells/well in 4 uL of assay medium into white wall/solid-bottom 1536-well plates (Corning Life Sciences, Corning, NY) using a Multidrop Combi (ThermoFisher Scientific, Waltham, MA) dispenser. After the assay plates were incubated at 37C and 5% CO2 for 24 hr, 23 nL of compounds dissolved in DMSO, positive controls or DMSO only was transferred to the assay plates by a Pintool station (Kalypsys, San Diego, CA). The transfer of compounds was followed by the addition of 1 uL of 0.1 nM (final concentration) agonist (17beta-Estradiol)/assay medium using a Flying Reagent Dispenser (FRD, Aurora Discovery, San Diego, CA). The plates were incubated at 37C and 5% CO2 for 22 hr. For cytotoxicity assay, 1 uL of CellTiter-Fluor reagent (Promega Corporation, Madison, WI) was added to each well using the FRD and after 30 min incubation at 37C and 5% CO2, The fluorescence intensity was measured using ViewLux plate reader (PerkinElmer, Shelton, CT).
Potency is read from the fitted curve at half-maximal effect.

Row | SMILES | Potency | activity change, negative = cytotoxicity
1 | CC(=O)SCc1ccco1 | inactive | –
2 | C=CC(=O)OCCOC(=O)CCC(=O)O | inactive | –
3 | CC(C(=O)O)c1ccc(-c2ccccc2)c(F)c1 (stereo not given) | inactive | –
4 | ClC(Cl)(Cl)c1ccc(C(Cl)(Cl)Cl)cc1 | inactive | –
5 | CN1CCC(=C2c3ccccc3C=Cc3ccccc32)CC1 | inactive | –
6 | c1ccc(CNCc2ccccc2)cc1 | inactive | –
7 | CNS(=O)(=O)Cc1ccc2[nH]cc(CCN(C)C)c2c1 | inactive | –
8 | CC(=O)O[C@@H]1C(=O)O[C@@H]2[C@H]1OC(=O)[C@@H]2OC(C)=O | inactive | –
9 | CCN(CCO)CCCC(C)Nc1ccnc2cc(Cl)ccc12 (stereo not given) | – | -6.05% [at 8.39 µM] (inactive)
10 | CC(C)(Oc1ccc(Cl)cc1)C(=O)OCCCOC(=O)C(C)(C)Oc1ccc(Cl)cc1 | inactive | –
11 | Nc1ccc(C(=O)Nc2ccccc2N)cc1 | inactive | –
12 | Cc1cc(C)c(S(=O)(=O)O)cc1N=Nc1cc(S(=O)(=O)O)c2ccccc2c1O | 54.5 µM (active) | –
13 | CCCCCOC(=O)c1ccc(O)cc1 | inactive | –
14 | Cc1ccccn1 | inactive | –
15 | CCCCCCOC(=O)CCC | inactive | –
16 | CN1CCC(=C2c3ccccc3CCc3sccc32)CC1 | inactive | –
17 | O=C(C(=O)c1ccc(Br)cc1)c1ccc(Br)cc1 | – | -6.61% [at 19 µM] (inactive)
18 | O=S1(=O)c2cccc3cccc(c23)N1CCCN1CCN(c2ccc(F)cc2)CC1 | inactive | –
19 | Nc1ccc(C(=O)N2CC3CC(CN(Cc4ccccc4)C3)C2)cc1 | inactive | –
20 | CCOc1nc2cccc(C(=O)O)c2n1Cc1ccc(-c2ccccc2-c2nn[nH]n2)cc1 | inactive | –

Row | SMILES | Potency | activity change, negative = cytotoxicity
21 | C1CCC2OC2C1 (stereo not given) | inactive | –
22 | CCCC[C@H]1CN(CC2CCOCC2)C(=O)OC12CCN(C1(C)CCN(C(=O)c3c(C)ncnc3C)CC1)CC2 | inactive | –
23 | CCCCCc1ccc(N)cc1 | inactive | –
24 | O=C(O)C(c1ccc(Cl)cc1)c1ccc(Cl)cc1 | inactive | –
25 | NC[C@H]1O[C@H](O[C@H]2[C@H](O)[C@@H](O[C@H]3O[C@H](CO)[C@@H](O)[C@H](N)[C@H]3O)[C@H](N)C[C@@H]2N)[C@H](O)[C@@H](O)[C@@H]1O | – | 2.35% [at 8.39 µM] (inactive)
26 | CCCCCOC(=O)COc1cc(N2C(=O)C3=C(CCCC3)C2=O)c(F)cc1Cl | inactive | –
27 | CCCCOC(=O)/C=C\C(=O)OCCCC | inactive | –
28 | CNCC[C@@H](Oc1ccccc1C)c1ccccc1 | inactive | –
29 | C[C@H](CCC(=O)O)[C@H]1CC[C@H]2[C@@H]3[C@H](O)C[C@@H]4C[C@H](O)CC[C@]4(C)[C@H]3CC[C@]12C | inactive | –
30 | OCC1CC2CC1C1CCC(CO)C21 (stereo not given) | inactive | –
31 | CC1=CCC(C(C)C)C=C1 (stereo not given) | inactive | –
32 | O=C(O)c1cccc(N(Cc2cccnc2)c2ccc(OC(F)F)c(OC(F)F)c2)c1 | inactive | –
33 | CN(C)C/C=C(/c1ccc(Br)cc1)c1cccnc1 | inactive | –
34 | COc1ccc(C(C)=O)cc1 | inactive | –
35 | CC[C@@H]1C[C@H](N(Cc2cc(C(F)(F)F)cc(C(F)(F)F)c2)C(C)=O)c2cc(C(F)(F)F)ccc2N1C(=O)OC(C)C | inactive | –
36 | Cn1c(=O)c2c(ncn2CC(O)CO)n(C)c1=O (stereo not given) | inactive | –
37 | C=CC(=O)OCC(C)OCC(C)OCC(C)OC(=O)C=C (stereo not given) | inactive | –
38 | CN1CCC(OC(c2ccccc2)c2ccccc2)CC1 | inactive | –
39 | Nc1nc(CC(=O)O)cs1 | inactive | –
40 | COC(=O)CSc1cc(N=c2sc(=O)n3n2CCCC3)c(F)cc1Cl | inactive | –
